Compound activity: PubChem, The Scripps Research Institute Molecular Screening Center
ASK1 inh: inhibitors of human ASK1 kinase; AID 1159602; inhibition, % at 7.44 µM; Q99683; AlphaScreen MKK6 phosphorylation by ASK1, luminescence; hit rate 0.99% among 22,000; in the data active = inhibition above about 35%;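 note: 0% = median of compound wells and 100% = no enzyme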
ULK1 primary: inhibitors of human ULK1 kinase | O75385 | AlphaScreen Atg13 phosphorylation by ULK1, luminescence | inhibition, % at 5.96 µM | hit rate 1.9% among 30,000; in the data active = inhibition above about 43%;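 note: 0% = median of compound wells and 100% = no enzyme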
An asterisk follows results filed as active; / = no result given. The list is not random: actives were taken first. Their share in the collection is about 2.5%.

SMILES	ASK1 inh	ULK1 primary
CC(C)n1cnc2c(N)nc(N3CCN(c4ccccn4)CC3)nc21	8	-14
O=C(NCCN1CCOCC1)c1csc(Nc2ccc3ncccc3c2)n1	1	-8
c1cn(-c2ccc(Nc3nc(NC4CC4)c4[nH]cnc4n3)cc2)cn1	-69	57*
c1cn(-c2ccc(Nc3cc(Nc4ccc(N5CCOCC5)cc4)ncn3)cc2)cn1	3	-7
Fc1ccc(-n2ncc3c(Oc4ccc(Cl)cc4)ncnc32)cc1	/	6
N[C@@H](Cc1ccc(Br)cc1)C(=O)N1CCC(c2nc(-c3ccncc3)no2)CC1	8	72*
NC(=O)c1cccc(Nc2ccc(-n3ccnc3)cc2)c1	1	-2
Cc1cnc(-c2ccc(N3CCOCC3)nc2)nc1Nc1ccc(Oc2ccccc2)cc1	2	-8
CNS(=O)(=O)c1ccccc1Nc1nc(Nc2ccc(N3CCOCC3)cc2OC)ncc1Br	-46	91*
FC(F)(F)c1ccc(Cn2cnc3c(NCCN4CCOCC4)nc(Nc4ccc(C(F)(F)F)cc4)nc32)cc1	5	-36
CCCCCCCCCCCCCCCC[N+](C)(C)CC	/	-10
CC(=O)Nc1ccc(NC(=O)c2cccc(Nc3ccc(-n4ccnc4)cc3)n2)cc1	-2	16
O=C(c1ccc(Nc2nccc(-c3ccccc3)n2)cc1)N1CC[C@@H](O)C1	-11	0
NC(=O)c1ccccc1Nc1cc(Nc2ccc(-n3cnc(N4CCOCC4)n3)cc2)ncc1C(F)F	-21	51*
c1cncc(CNc2nc(N3CCOCC3)nc3c2ncn3C2CCCCC2)c1	-12	2
NNCCc1ccccc1	/	-10
CC(C)n1cnc2c(Nc3ccccc3)nc(Nc3ccncn3)nc21	-5	50*
COc1cc(N2CCOCC2)ccc1Nc1cc(Nc2ccccc2-c2ncccn2)c(C(F)(F)F)cn1	7	9
CCc1cc(=O)n(CC(=O)Nc2ccc(F)cc2F)c(-n2nc(C)cc2C)n1	/	14
O=C(Nc1ccc(N2CCOCC2)cc1)c1ccnc(NCc2ccc3c(c2)OCO3)c1	-19	45*
C=C(NC(=O)C(=C)NC(=O)c1csc(C2=NC3c4csc(n4)C4NC(=O)c5csc(n5)C(C(C)(O)C(C)O)NC(=O)C5CSC(=N5)C(=CC)NC(=O)C(C(C)O)NC(=O)c5csc(n5)C3(CC2)NC(=O)C(C)NC(=O)C(=C)NC(=O)C(C)NC(=O)C(C(C)CC)NC2C=Cc3c(C(C)O)cc(nc3C2O)C(=O)OC4C)n1)C(N)=O (configuration not stated)	/	43*
FC(F)(F)c1cccc(CNc2ncnc3nc(-c4csc5ccccc45)[nH]c23)c1	1	-19
Cc1cc(N)nc(N2CCC(N3CCOCC3)CC2)n1	9	49*
COc1cc(Nc2cc(C)nc(NCc3ccc4c(c3)OCO4)n2)cc(OC)c1OC	16	-20
Cc1cc(Nc2ccc(N3CCOCC3)cc2)nc(N2CCN(Cc3ccc4c(c3)OCO4)CC2)n1	43*	0
SMILES	ASK1 inh	ULK1 primary
Cc1ccc(-c2cccc3cnc(Nc4cccc(C(=O)NC5CC5)c4)nc23)cn1	-28	59*
OCC1CCCN1c1nc(Nc2ccc(N3CCOCC3)cc2)c2ncn(C3CCCCC3)c2n1 (configuration not stated)	30	53*
Cc1ncn(-c2ccc(Nc3ncc4cccc(-c5cccnc5)c4n3)cc2)n1	9	10
CC(=O)c1cccc(-c2nc(NCCc3ccc(O)cc3)c3ncn(-c4ccsc4)c3n2)c1	3	-43
CCN(CC)C(=O)C1CCCN(c2nc3ccc(C(=O)NC4CC4)cc3s2)C1 (configuration not stated)	-12	-6
O=C(Cc1cn(-c2ccc(NCCCN3CCCC3=O)nn2)c2ccccc12)Nc1ccc(N2CCOCC2)cc1	-1	47*
O=C(Nc1ccc(N2CCOCC2)cc1)c1cc(N2CCc3ccccc3C2)nc2ccccc12	0	50*
COc1cc2nc(Nc3cc(OC)c(OC)c(OC)c3)nc(NC3CC3)c2cc1OC	15	-5
CNC(=O)c1ccccc1Nc1cc(NC(=O)C(C)(C)c2ccccc2)ncc1C(F)(F)F	1	-17
CC(C)n1cnc2c(Nc3ccccc3)nc(Nc3ccc4ncccc4c3)nc21	0	52*
COc1cc(Nc2nc(NC3CCN(Cc4ccccc4)CC3)c3ncn(-c4ccsc4)c3n2)cc(OC)c1OC	25	8
Cn1nccc1Nc1cccc(C(=O)Nc2ccc(N3CCOCC3)cc2)n1	-28	45*
CNC(=O)c1ccccc1Nc1cc(Nc2ccc(N3CCOCC3)cc2OC)ncc1C	-3	18
OCCNc1nc(Nc2ccc(-n3ccnc3)cc2)nc2nc[nH]c12	-60	56*
Cc1ncn(-c2ccc(Nc3nccc(-c4cc(F)cc(-c5ccnn5C)c4)n3)cc2)n1	19	15
NS(=O)(=O)c1ccc(Nc2nccc(-c3ccc(NS(=O)(=O)Cc4ccccc4)cc3)n2)cc1	-14	33
OCC1CCCN1c1nc(NCCN2CCOCC2)c2ncn(Cc3ccc(C(F)(F)F)cc3)c2n1 (configuration not stated)	-14	0
Cc1nn(C)c(C)c1-c1nc(N)c2ncn(C3CCCCC3)c2n1	-15	4
Cc1ncn(-c2ccc(Nc3ncc4cccc(-c5cn[nH]c5)c4n3)cc2)n1	8	44*
O=C(Nc1ccc(N2CCOCC2)cc1)c1cccc(Nc2ccc(-n3ccnc3)cc2)c1	14	44*
Cc1cnc(Nc2ccc(-n3cnc(N4CCOCC4)n3)cc2)cc1Nc1ccccc1C(N)=O	-31	27
Cn1cc(-c2cc(Nc3ccc(N4CCOCC4)cc3)ncc2F)cn1	1	25
Cc1cnc(Nc2ccc3ncccc3c2)nc1NCCCN1CCCC1=O	-13	69*
COc1cc(Nc2nc(Nc3cccc(N(C)C)c3)nc3c2ncn3C(C)C)cc(OC)c1OC	14	-18
Oc1ccc(CCNc2nc(Nc3ccc(-n4ccnc4)cc3)nc3nc[nH]c23)cc1	-66	50*
SMILES	ASK1 inh	ULK1 primary
CNS(=O)(=O)c1ccccc1Nc1cc(NC(=O)Cc2ccc(OC)cc2)ncc1C(F)(F)F	30	57*
CSc1nc(NC(=O)C(F)(F)F)cc(=O)[nH]1	/	3
NC(=O)c1ccc(-c2cc(NCc3cccnc3)nc(N)n2)cc1	2	24
Cc1c(C)c2c(c(C)c1OC(=O)CCC(=O)O)CC[C@@](C)(CCC[C@H](C)CCC[C@H](C)CCCC(C)C)O2	/	73*
CCCNC(=O)c1ccc2nc(-c3cccc(C(C)=O)c3)sc2c1	-13	5
COc1ccc(-c2nc(Nc3cc(OC)c(OC)c(OC)c3)c3ncn(C4CCCCC4)c3n2)cn1	29	22
O=C(Nc1nc(-c2ccncc2)cs1)[C@H]1COc2ccccc2O1	-9	1
Cc1cnc(Nc2cccc(N(C)C)c2)nc1NCCCN1CCCC1=O	-8	20
O=C(NCc1cccc(C(F)(F)F)c1)c1ccc2nc(N3CCN(c4ccccn4)CC3)sc2c1	-9	2
N#Cc1cc(-c2ccnc(Nc3ccc(N4CCOCC4)cc3)n2)cc(N2CCOCC2)c1	31	3
COc1cc2nc(NCc3ccc4c(c3)OCO4)nc(NCCOc3ccccc3)c2cc1OC	25	-10
CC(=O)Nc1ccc(NC(=O)c2cccc(N3CCOCC3)c2)cc1	-24	6
O=C1CCc2cc(S(=O)(=O)N3CCCNCC3)ccc2N1	-23	-8
FC(F)(F)c1cnc(Nc2ccc(N3CCOCC3)cc2)cc1Nc1cc(C2CC2)[nH]n1	25	80*
O=C(Cc1cn(-c2ccc(NCCCN3CCCC3=O)nn2)c2ccccc12)Nc1ccccc1	-3	2
Cc1cccc(CC(=O)Nc2cnn(-c3ccccc3C(=O)NC3CCOCC3)c2)c1	3	-3
